From PubChem
NIH3T3 tox: Cytotoxic Profiling in NIH 3T3 Cell Line of Diverse Libraries Using Quantitative High-Throughput Screening. AID 1345082, 2018. Potency, µM (titrated, usually from 96.7 µM), for the others: at the top dose activity change, negative = cytotoxicity, most hits filed as inhibitors. hit rate 4.3% among 94,000. NIH 3T3 viability, CellTiter-Glo ATP luminescence, 48-72 h; note: % is set by controls: 0 for no effect and ±100 for the full control effect; nearly all actives have a fitted effect of over 55% in size
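Viability of NIH 3T3 cells after 48 or 72 hr compound treatment at 37 °C was assessed by CellTiter-Glo, with luminescence imaged following a 10 min room-temperature step.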
NPR1 antag: Natriuretic polypeptide receptor (hNpr1) antagonism - Primary qHTS; Atrial natriuretic peptide receptor 1 (Homo sapiens), P16066; HEK293 hNpr1 GloSensor cGMP, ANP-stimulated luminescence; Potency, µM (titrated, usually from 46.3 µM), for the others: at the highest dose activity change, negative = inhibition, usual class: inhibitors; hit rate 1.6% among 76,000; calls by dose curve; note: % is set by controls: 0 for no effect and ±100 for the full control effect; nearly all actives have a fitted effect of over 60% in size
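HEK293 cells stably expressing human Npr1 and cGMP GloSensor pGS-40F, loaded 2 h with 2% GloSensor reagent, given compound 30 min at room temperature. Luminescence read before and 20 min after 0.1 nM hNppA.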
HEK cytotox: Cytotoxic Profiling in HEK 293 Cell Line of Diverse Libraries Using Quantitative High-Throughput Screening; hit rate 6.6% among 94,000; Potency, µM (titrated, usually from 115 µM), inactives show at the highest dose activity change, negative = cytotoxicity, actives largely listed as inhibitors; HEK 293 viability, ATP luminescence (CellTiter-Glo), 48-72 h; note: % is set by controls: 0 for no effect and ±100 for the full control effect; nearly all actives have a fitted effect of over 60% in size
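Pintool-delivered compounds were incubated with HEK 293 cells (250 cells/well) at 37 degree Celsius for 48 or 72 hr. ATP-dependent luminescence (CellTiter-Glo) then reported remaining viable cells.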
FLuc inh-1: Firefly luciferase inhibition profiling of diverse chemical library using quantitative high-throughput screening; Luciferin 4-monooxygenase (Photinus pyralis), P08659; purified P. pyralis luciferase, luminescence, biochemical; Potency, µM (series often up to 115 µM), usual class: inhibitors; hit rate 2.5% among 76,000; AID 1347043, 2019; note: % is set by controls: 0 for no effect and ±100 for the full control effect; nearly all actives have a fitted effect of over 65% in size
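Luminescence read by CCD imager after adding enzyme (10nM final) to wells holding compound, titrated in qHTS. Substrates 10uM each D-luciferin and ATP; buffer 50mM Tris acetate pH 7.5, 10mM Mg acetate, Tween-20, BSA.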
GPT2 inhibitor: Primary qHTS assay for inhibitors of Glutamate pyruvate transaminase 2 (GPT2). Potency, µM (titrated, usually from 57.7 µM), for the others: at the highest dose activity change, negative = inhibition, actives largely listed as inhibitors. hit rate 0.25% among 100,000. AID 1671188, 2021. Recombinant GPT2, coupled pyruvate oxidase/HRP Amplex Red fluorescence. Alanine aminotransferase 2 (Homo sapiens), Q8TD30; note: % is set by controls: 0 for no effect and ±100 for the full control effect; nearly all actives have a fitted effect of over 60% in size
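Inhibition is scored from Amplex Red fluorescence generated when pyruvate oxidase and HRP act on pyruvate released by GPT2. Reactions contain 10ng/uL enzyme, 250uM a-KG and 2mM L-alanine and run 30 min at room temperature.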
FLuc SDR -ATP: Firefly luciferase (FLuc-C-HiBiT) SDR gain of signal screen - without ATP. shares compounds with FLuc inh-1. Purified FLuc-C-HiBiT, Nano-Glo HiBiT luminescence, no ATP. Potency, µM (titrated, usually from 32.7 µM), without a hit: at the highest dose activation (signal gain), most hits filed as activators. hit rate 7.8% among 1,300. AID 1963318, 2024; note: nearly all actives have a fitted effect of over 55% in size
FLuc SDR ATP: Firefly luciferase (FLuc-C-HiBiT) SDR gain of signal screen - plus ATP; shares compounds with FLuc inh-1; purified FLuc-C-HiBiT + ATP, HiBiT complementation luminescence; Potency, µM (doses to about 32.7 µM), without a hit: at the highest dose activation (gain of signal), most hits filed as activators; hit rate 8.7% among 1,300;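 note: signal reports ligand binding via conformational change of the enzyme rather than luciferase catalysis; % of control where 0% means no effect; nearly all actives have a fitted effect of over 55% in size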
FLuc inh-2: Firefly luciferase (FLuc-C-HiBiT) enzymatic inhibition screen - Functional assay | shares compounds with FLuc inh-1 | Potency, µM (highest dose often 32.7 µM), inactives show top-dose activity change, negative = inhibition, actives largely listed as inhibitors | purified FLuc-C-HiBiT enzyme, luciferin luminescence | hit rate 42% among 1,300; note: % is set by controls: 0 for no effect and ±100 for the full control effect; nearly all actives have a fitted effect of over 70% in size
* hit, by the source's call; [ ] = remark or other dose. Rows were chosen to be rich in hits. Some 10% of all compounds tested hit in one or more screens of this group. Unless noted, calls come from the whole dose curve; as a rule, active = well fitted curve in the direction sought with a large enough effect; inconclusive = small, poorly fitted or top-dose-only effect, or another doubt; inactive = no such curve, though single readings can be large; an effect the other way counts as inactive or inconclusive. Potency is the fitted concentration of half-maximal effect.

What do the screens show for `O=C(N[C@H]1CCN2C(=O)c3cc(/C=C/c4ccccc4)ccc3NC(=O)[C@H]12)c1cnccn1`?
NIH3T3 tox: -29%[174 µM]; NPR1 antag: -9%[70.6 µM]; HEK cytotox: inconclusive; FLuc inh-1: inconclusive; GPT2 inhibitor: inactive

What do the screens show for `CC(C)c1nc2c(c(-c3ccc(O)cc3)n1)CCN(Cc1ccccn1)CC2`?
NIH3T3 tox: -21%; NPR1 antag: -2%; HEK cytotox: 1%; FLuc inh-1: inactive; GPT2 inhibitor: 0%; FLuc SDR -ATP: 8%; FLuc SDR ATP: 8%; FLuc inh-2: -6%

How did Cc1ccc2nc(-c3ccc(N)cc3)sc2c1S(=O)(=O)O do in these assays?
FLuc SDR -ATP: inconclusive; FLuc SDR ATP: inconclusive; FLuc inh-2: 2.5µM*

What do the screens show for `Cn1ccnc1CN1CCNc2cc(Nc3ccccc3)ncc2C1`?
NIH3T3 tox: inconclusive; NPR1 antag: -14%[70.6 µM]; HEK cytotox: inconclusive; FLuc inh-1: 4.5µM*; GPT2 inhibitor: -5%[88.5 µM]; FLuc SDR -ATP: 26%[49.3 µM]; FLuc SDR ATP: 17%[49.3 µM]; FLuc inh-2: inconclusive

How did COCCN1CCNc2cc(-c3cccc(OC)c3)ncc2C1 do in these assays?
FLuc SDR -ATP: inconclusive; FLuc SDR ATP: 14%[49.3 µM]; FLuc inh-2: 20µM*

What do the screens show for `COc1ccccc1CN1Cc2cc(NC(=O)Cc3ccc(F)cc3)ccc2OC(C)C1=O` (centres undefined)?
NIH3T3 tox: inconclusive; NPR1 antag: -15%; HEK cytotox: inconclusive; FLuc inh-1: inactive; GPT2 inhibitor: inactive

What do the screens show for `COc1ccc(C2=NOC3(CCCN([S+](=O)([O-])c4cccc(OC)c4)C3)C2)cc1` (centres undefined)?
NIH3T3 tox: -26%; HEK cytotox: inconclusive; GPT2 inhibitor: inactive

What do the screens show for `c1ccc2sc(N3CCN(Cc4cc5n(n4)CCCNC5)CC3)nc2c1`?
NIH3T3 tox: -20%; NPR1 antag: 0%; HEK cytotox: -14%; FLuc inh-1: inactive; GPT2 inhibitor: -39%

Results for CCc1noc(-c2cn(C3CCN(C(=O)c4ccccc4)C3)nn2)n1 (centres undefined) ?
NIH3T3 tox: -13%; NPR1 antag: 2%; HEK cytotox: -5%; FLuc inh-1: inactive; GPT2 inhibitor: inactive

What do the screens show for `Fc1ccc(Cc2cn3cc(-c4ccccc4)nc3s2)cc1`?
FLuc SDR -ATP: inconclusive; FLuc SDR ATP: inconclusive; FLuc inh-2: 0.44µM*

What do the screens show for `COc1cc(C(=O)NC2CCCN(c3cc(-c4ccc(F)cc4)[nH]n3)C2)cc(OC)c1OC` (centres undefined)?
NIH3T3 tox: inconclusive; NPR1 antag: -10%; HEK cytotox: inconclusive; FLuc inh-1: 13µM*; GPT2 inhibitor: -5%; FLuc SDR -ATP: 23%; FLuc SDR ATP: 11%; FLuc inh-2: inconclusive

Results for COc1ccc2cc(C3CN(C(=O)Cc4ccc(O)cc4)CCO3)ccc2c1 (centres undefined) ?
NIH3T3 tox: inconclusive; NPR1 antag: inconclusive; HEK cytotox: inconclusive; FLuc inh-1: 8.9µM*; GPT2 inhibitor: -10%; FLuc SDR -ATP: 21%; FLuc SDR ATP: 17%; FLuc inh-2: inconclusive

Results for COc1ccc(C(=O)NC2CCCc3c2[nH]c2c(Cl)cccc32)cc1OC (centres undefined) ?
NIH3T3 tox: inconclusive; NPR1 antag: -26%; HEK cytotox: inconclusive; FLuc inh-1: inactive; GPT2 inhibitor: inactive

What do the screens show for `O=C(N[C@@H]1CN(C(=O)Nc2ccc(OC(F)(F)F)cc2)CCC[C@H]1O)c1ccc(OCCN2CCOCC2)cc1`?
NIH3T3 tox: inconclusive; NPR1 antag: -2%; HEK cytotox: inconclusive; FLuc inh-1: inconclusive; GPT2 inhibitor: -17%

How did CN1[C@@H](c2ccc(Cl)cc2)[C@@H](C(=O)NCCc2cnc[nH]2)C[C@@]1(C)C(=O)O do in these assays?
NIH3T3 tox: inactive; NPR1 antag: 2%; HEK cytotox: 1%; FLuc inh-1: inactive; GPT2 inhibitor: 0%

What do the screens show for `CCS(=O)(=O)N1CCC(Cc2ncc(C)n2Cc2ccccc2)C1` (centres undefined)?
NIH3T3 tox: 1%; NPR1 antag: 1%; HEK cytotox: 0%; FLuc inh-1: inactive; GPT2 inhibitor: inactive

Results for Cc1cc(Cl)ccc1-n1ncc2c(N3CCCCC3)ncnc21 ?
FLuc SDR -ATP: 31%; FLuc SDR ATP: inconclusive; FLuc inh-2: 4.4µM*

How did CC(C)c1ccc(N2C(=S)N[C@H]3[C@@H](O)[C@H](O)C[C@@H](C(=O)N(C)Cc4ccccc4)[C@H]32)cc1 do in these assays?
NIH3T3 tox: 35µM*; NPR1 antag: -25%; HEK cytotox: 40µM*; FLuc inh-1: 3.2µM*; GPT2 inhibitor: inactive; FLuc SDR -ATP: 10%; FLuc SDR ATP: 11µM*; FLuc inh-2: 11µM*

Results for Nc1ncnc2c1ncn2[C@@H]1O[C@H](COP(=O)(O)CP(=O)(O)OP(=O)(O)O)[C@@H](O)[C@H]1O ?
GPT2 inhibitor: -6%

Results for COc1ccc(C(=O)N2CCC(Oc3ncccc3C(=O)N3CCCCC3)C2)c(OC)c1 (centres undefined) ?
NIH3T3 tox: -13%; NPR1 antag: -3%; HEK cytotox: 1%; FLuc inh-1: inactive; GPT2 inhibitor: inactive

What do the screens show for `OCC1(CC2CC2)CCCN(c2nc(-c3ccccc3)no2)C1` (centres undefined)?
NIH3T3 tox: inconclusive; NPR1 antag: -4%; HEK cytotox: inconclusive; FLuc inh-1: 14µM*; GPT2 inhibitor: inactive; FLuc SDR -ATP: 11%; FLuc SDR ATP: 13%; FLuc inh-2: -12%

How did COc1cccc(-c2noc(COc3ccccc3Cl)n2)c1 do in these assays?
FLuc SDR -ATP: 14%; FLuc SDR ATP: 13%; FLuc inh-2: inconclusive
